About 83,000 compounds went through this panel and 20% of them were active in at least one assay; those are over-represented in the sample as a whole.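 Cell lines were cultured in 96-well plates, exposed to a single compound concentration, and assessed for percent growth 48 hours later.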 A number with no mark means an inactive call. Activity calls are given as the source filed them. The calls were made as follows: active = growth percent below 10; inactive = the rest.

The subject of the experiment is UO-31 renal. Briefly: NCI-60 one-dose screen, 48 h (100 = growth as untreated, 0 = no growth, -100 = all killed). The conditions noted are these: 10 µM unless noted.
In the case of `COc1cc(OC)cc(C2=C3CC[C@@H]4[C@H](CC[C@]5(C)C(=O)CC[C@@H]45)C3=CC3C(O)c4cccnc4N4C(=O)COC234)c1` (stereo not given in full), the growth is 86.2%.

As to `CC(=O)Cc1nsc(NC(=O)c2cc(-c3cc(Cl)cc(Cl)c3)oc2C)n1`, the growth is 81%.

`CCOC(=O)c1cn2ncnc(Oc3ccc(NC(=O)NC4CCCCC4)c(Cl)c3)c2c1C`: the growth was 79%.

Take `Cc1nnc(NC(=O)c2nc(S(=O)(=O)Cc3ccc(F)cc3)ncc2Cl)s1`: the growth is 73.6%.

Consider `C#CCOc1ccc2ncnc(Nc3ccc(NC(=O)CCl)cc3)c2c1`, for which the growth was -25.8% (active).

As for `CCOC(=O)C#Cc1c(C(=O)OCC)nnn1[C@@H]1O[C@H](CO)[C@H]2OC3(CCCCC3)O[C@H]21`, the growth was 5.58% (active).

As to `C/C(=N/O)c1ccc(F)cc1`, the growth is 80.8%.

Take `CCOC(=O)Cn1c(O)c(N=Nc2ccc(S(N)(=O)=O)cc2)c2cc(Br)ccc21`: the growth was 87.5%.

Regarding `Cc1nc(N2CCOCC2)sc1S(N)(=O)=O`, the growth is 86.5%.

In the case of `COc1ccc(OC)c(C(=O)/C=C/c2cc3c(c(OC)c2OC)OCO3)c1`, the growth is 63.6%.

Regarding `O=c1oc2ccccc2cc1C1=NN=C(SCc2ccccc2)SC1`, the growth is 73.7%.

In the case of `COc1ccc(C(=S)N2CCN(c3ccccc3Cl)CC2)cc1OC`, the growth is 104%.

As to `Cc1ccc(/C=C2\CN(C(=O)OC(C)(C)C)C/C(=C\c3ccc(C)cc3)C2=O)cc1`, the growth is 66.9%.

In the case of `O=C(Nc1nn(-c2ccc(Cl)cc2Cl)nc1-c1ccccc1)c1ccccc1`, the growth is 67.6%.

As for `CCN(CC)c1ccc(/C=C/C(=O)c2ccc(Nc3nc(Nc4ccccc4)nc(Nc4ccccc4)n3)cc2)cc1`, the growth was 23.9%.

Turning to `COC(=O)[C@H]1CCCN1C[C@@H](O)CN1C(=O)/C(=C\c2cc(OC)c(OC)c(OC)c2)c2ccccc21`, the growth is 82.1%.

As to `CN(C)c1ccc(Nc2cc(-c3cccc(OC(F)(F)F)c3)nc3ccc(N4CCCC4)cc23)cc1`, the growth is 74%.

For the compound `O=C(Nc1cc(Cl)ccc1O)c1ccc(Nc2ccnc(C(F)(F)F)c2)cc1`, the growth is 12.6%.

Regarding `COc1cc(OC)c2sc(-c3ccc(-n4cncc4-c4ccc(OC)c(OC)c4)cc3)nc2c1`, the growth was 25.5%.

As for `O=C1c2cccnc2C(=O)c2c1c(C(=O)NCCCN1CCCCC1)c1ccccn21`, the growth is -34.5% (active).

On to `CCOC(=O)c1ccc2[nH]c(O)c(C(=Nc3ccc(N(C)C(=O)CN4CCN(C)CC4)cc3)c3ccccc3)c2c1`, for which the growth was -41.6% (active).

Regarding `CCN1C(=O)N(CC)C2C1NN=c1s/c(=C\c3cccc([N+](=O)[O-])c3)c(=O)n12` (stereo not given), the growth was 41.1%.

`CC1=C(Nc2ccc(N3CCN(C)CC3)cc2)C(=O)c2cncnc2C1=O`: the growth is 86.2%.

With `O=C1Nc2ccc(Br)cc2/C1=N/c1n[nH]c(=S)s1`, the growth is 86.4%.

For `CCN(c1ccc(Cl)cc1)c1nc(-c2ccc([N+](=O)[O-])cc2)cs1`, the growth is 71.9%.

Take `C=C(C)[C@@H]1CC[C@]2(C)[C@H](CC=C3[C@@H]4[C@H](C)[C@@H](C)CC[C@]4(CO)CC[C@]32C)[C@@]1(C)CCCN`: the growth was 34.1%.

On to `O=C(/C=C(/C=C/c1cccc2[nH]ccc12)OB(F)F)/C=C/c1cccc2[nH]ccc12`, for which the growth is -77.6% (active).

Take `CCN1CC(=O)N(/N=C2\C(=O)Nc3ccccc32)C1=S`: the growth was 60.5%.

In the case of `CCN1CCN(c2cc(C(=O)Nc3nc(-c4cc(OC)c(OC)c(OC)c4)cs3)cc(C(F)(F)F)c2)CC1`, the growth was 37%.

Take `COc1ccc(-c2nc(/C=C3\SC(=NCc4ccccc4)NC3=O)c3ccccn23)cc1`: the growth was -47.2% (active).

Consider `CCOC(=O)C(=Cc1cccc(Br)c1)C(=O)OCC`, for which the growth was 52.4%.

For `N#CC1=C(N)Oc2c(sc3c(F)cccc23)C1c1ccc(F)cc1` (stereo not given), the growth is 41.9%.

Take `CCOc1nc(-c2ccccc2)cc2c(O)c(C(=O)NN)[nH]c(=O)c12`: the growth is 88.6%.

Turning to `O=C1c2cccc(NCCN=Cc3cc(O)ccc3O)c2C(=O)c2c(NCCN=Cc3cc(O)ccc3O)cccc21`, the growth is -18% (active).

Consider `C=CCn1cc(-c2nc3ccccc3s2)c2cc(-c3ccc4c5c(cccc35)C(=O)N(N)C4=O)ccc21`, for which the growth was 61.3%.

As to `CCOC(=O)CNP(=O)(OC[C@@H](Cc1ccccc1)NC(=O)c1cc2ccccc2s1)Oc1ccccc1` (stereo not given in full), the growth is 80.7%.

Turning to `CCC(=C(c1ccc(OCCN2CCCC2)cc1)c1ccc(OCCN2CCCC2)cc1)c1ccc(Cl)cc1`, the growth was -73.4% (active).

In the case of `Oc1c(Cl)cc(Cl)c2ccc(Cn3cc(-c4ccc(C(F)(F)F)cc4)nn3)nc12`, the growth was 68.5%.

Take `O=C(NCCCCNC(=O)OCc1ccc2c(Cl)cc(Cl)c(O)c2n1)OCc1ccc2c(Cl)cc(Cl)c(O)c2n1`: the growth was 37.2%.

For `CCN(CC)CCNC(=O)c1cn2ncnc(Oc3ccc(NC(=O)Nc4ccc(Cl)c(C(F)(F)F)c4)c(F)c3)c2c1C`, the growth is -53% (active).

Values taken from PubChem BioAssay (NCI).
